# Assay results from the supplement of paper PMC6555819.
# Key:
# Assay in all cases: PBM binding z-score (relative to random genomic background probes); higher = stronger binding; sequences stand for … in GC…GCGATTGACAGCGTAGAATGAAGG
# [1] = system: RARb homodimer (NR concentration 270 nM)
# Outline: (§1)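 Antibodies against each partner of ligand-free nuclear receptor dimers (one per run) detected binding on custom Agilent 4×180K protein-binding microarrays after 1 h incubation. The double-stranded probes had 34-nt variable regions carrying direct-repeat seeds, single-nucleotide variants, half-site ablations and random human genomic background sequences. Binding z-scores, from regression-normalized fluorescence, use the random background probes as reference.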
# [2] = system: RARg homodimer (NR concentration 270 nM)
# Outline: as §1
# [3] = system: RXRa DBDmut IVT, anti-RXR (DBD mutation: RXRa K156A/R161A, NR concentration 90 nM)
# Outline: as §1
# [4] = system: THRa homodimer (NR concentration 90 nM)
# Outline: as §1
# [5] = system: VDR homodimer (NR concentration 270 nM)
# Outline: as §1
# [6] = system: THRa:RXRa (NR concentration 90 nM, RXRa partner concentration 90 nM)
# Outline: as §1
# [7] = system: RARg:RXRa (NR concentration 270 nM, RXRa partner concentration 90 nM)
# Outline: as §1
# [8] = system: RXRa homodimer (NR concentration 180 nM)
# Outline: as §1
Sequence,PBM binding z-score [1],PBM binding z-score [2],PBM binding z-score [3],PBM binding z-score [4],PBM binding z-score [5],PBM binding z-score [6],PBM binding z-score [7],PBM binding z-score [8]
CAAACAAGGTCAAGAGGTCAAAGTCCGCTTCCCG,6.24,8.91,3.92,3.28,5.74,–,–,–
CAAACAAGGTCAAGGTCAAAGTCGGTTTGTGCCA,5.74,7.76,4.13,4.5,5.71,4.6,–,–
TCTCGGATGACACGAAGGTCAGAGCTTTCCAGAG,3.15,2.31,0.542,0.229,0.13,1.68,2.66,2.48
GCTCGGAGGACGAGGTCAGAGCTTTGTCCGTAGA,2.89,2.84,0.606,1.51,1.26,3.09,3.06,3.19
TGAATGAGATTATAAGATCAGGGAACGTTGCAAA,-1.01,0.172,-1.08,-1.28,-0.262,-0.424,-0.048,-0.35
TCATTTAGGTAATACAGGTGAAAGTCGGCATCTA,0.788,0.652,1.96,1,0.57,1.58,0.841,1.33
CCGACTGGGGCAGAAAGGTTACCATCCCATCCGG,2.3,1.19,-1.13,-0.666,-0.162,0.817,1.44,1.48
TCTTGTCGATCAATAGAGGTTAAGAAAGTGCGCT,1.53,0.688,0.601,-0.159,0.435,1.94,0.847,1.46
ACTATTAGTTGAGACGAGGGCAACCTATAGGTTG,1.39,0.764,0.356,0.429,0.902,2.63,0.509,0.544
TCAGACAGTTGAAGGTAACTCAGGTACGCAGTCG,-0.0141,0.167,1.29,0.195,0.508,1.17,0.206,0.943
TCTTTTAGATCAAGCAGGTTAAGAAAGCCTGAGT,0.0271,0.212,1.19,-0.436,0.0126,0.401,0.216,0.49
ATCTCTAAGTAAAGTTCAGTGAAAGATCGATAGA,2.32,2.42,1.71,-0.131,2.32,0.85,1.98,1.26
CCCTACGGGTCAAGGTTATAGCACGGGTGGTACG,3.5,4.83,0.145,0.962,1.07,3.07,5.05,5.35
ATCGAAAGATCGTGAGGTGAGTATACAGAAAGGC,-0.106,0.519,-0.575,0.91,-0.449,1.73,0.546,0.649
CGTCCACGGTCAGCAGGTCAGTGAAAGCGACGTG,3.48,3.3,0.0347,-0.0318,-0.234,1.22,2.99,0.719
ACTCGGAGGACAAGGGTCAGAGCTACGCCAGTGA,3.36,3.19,0.24,0.361,1.05,2.28,3.88,2.82
CCGACTGGGGCAGAATGGTTACCATACCATCCGG,-0.435,0.0342,-0.908,-0.862,-0.629,-0.891,0.00778,-0.122
CGAACTAGGTCATTGACTGGACAGTGAATAGTAA,2.56,4.26,2.1,0.595,0.943,2.25,3.72,2.58

Sequence,PBM binding z-score [1],PBM binding z-score [2],PBM binding z-score [3],PBM binding z-score [4],PBM binding z-score [5],PBM binding z-score [6],PBM binding z-score [7],PBM binding z-score [8]
CCTACTGGGCCAAAAAGGTCATTGAAGCCGATAA,4.33,4.29,0.615,0.418,2.58,3.08,4.98,5.31
CCTGCGAGGTCAATGGTCAGCTAAAGCAGCTCGC,4.2,5.99,4.37,2.37,3.63,3.8,6.01,5.95
CGTCAAAGTTCAACTAAGGTAACGTTAAGCACGC,4.42,6.57,4.55,2.19,4.26,5.42,6.02,5.24
TCTATTAGTTGAAGGGCCACCGACGAGTCCGTTT,0.971,0.128,1.69,0.396,1.35,0.074,0.277,0.47
GCTTGTAGAGCAAGGTTAAGAAAGACTAAGCTAA,-0.118,0.162,-0.22,-1.02,-0.25,0.745,0.204,0.282
AGAACGAGGGCAATGAGTTGATATCACGGGTGGC,1.12,1.45,2.15,-0.128,2.71,1.17,1.33,1.2
TTACCAAGGTGAAAGGTCGTTCATGCACGCCTTG,2.8,2.27,0.778,0.876,1.96,3.24,4.33,5.93
CAAACTAGGTCATAGAGGTCAAAGTCCGTGCGTA,5.51,7.46,3.57,2.63,7.04,4.64,6.95,7.64
ACAGACAGGTGAGTGAAGGTAACTCACCTGGACG,0.335,0.628,-0.647,-0.0711,-0.74,1.83,0.343,0.429
AGAATGAGGTTTCCAAAGATCAGGGAAACGCTTG,-0.579,-0.103,-0.247,-0.311,-0.385,-0.118,-0.0652,0.124
CGAACTAGGTTAAGGACAGTGAATCTCCGCACGC,1.1,0.965,0.432,3.05,-0.012,3.11,0.615,0.533
CCGATTGGGGCAGAAAGGTTACCATACCATCCGG,2.03,1.25,-0.405,-0.567,-0.225,0.945,1.61,1.75
TCAGACAGGTGAAGGTAACTCTGGTACGCAGTCG,0.721,0.535,1.03,0.16,0.154,1.01,0.492,0.951
TCTAGTTGGTCAAAGGTCATACACTCGAAATGCG,5.06,5.49,2.31,1.94,3.4,4.15,6.94,8.07
CGAACTAGGTCAAGGACAGTGTATCTCCGCACGC,3.56,4.37,1.87,2.61,0.841,3.45,3.8,2.55
CCTCGGAGGACCACAGGAGGTCAGAGCTGCCAGA,3.17,2.01,-0.446,0.73,0.746,2.76,2.2,1.85
CGTCCAAGGTCAGAGAGGTCAGTCAATGCCGAGT,5.37,7.2,3.32,2.83,5.88,4.46,6.53,5.76
CCTCGGAGGACAACAGGAGGTGAGAGCTGCCAGA,1.05,1.35,-0.141,0.525,-0.285,1.44,0.71,-0.117
